Results reported in PubChem BioAssay (NCI).
This is part of a sample that, as a whole, favours compounds with a hit. Of some 83,000 tested, about 20% had one in any assay.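 Assay: single dose, 48 h. Readout: percent growth (0 = no net growth; negative = cell death). Active: <10.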 Values without a mark were called inactive. The source made the active and inactive calls.

test system: HCT-116 colon; test: NCI-60 one-dose screen, 48 h (100 = growth as untreated, 0 = no growth, -100 = all killed); conditions: 10 µM unless noted

| Compound | growth |
| --- | --- |
| CC(=O)N1C(=S)NC(=O)C1CC(C)C (stereo not given) | 106% |
| C#Cc1ccc(C(=O)NCc2ccc(/C=C/C(=O)c3nccn3C)cc2)cc1 | 14% |
| Cn1ccnc1C(=O)/C=C/c1ccc(NC(=O)c2ccc(F)cc2)cc1 | 8.87% (active) |
| O=C(O)c1ccc(-n2cc(CNc3cccc(Cl)c3)c(-c3ccc(F)cc3)n2)cc1 | 89.2% |
| CCC1=Cc2cc(OC)ccc2OC12C=Cc1cc(OC)ccc1O2 (stereo not given) | 14.2% |
| CCO/C=N/C1=C(C#N)C(c2ccc(OC)cc2)c2sc3c(C)cccc3c2O1 (stereo not given) | 12% |
| COc1cccc(O)c1/C=C(/C)c1ccc2c(OC)cccc2[o+]1 | 101% |
| C#CCNC1CCC(c2csc(C#C)n2)=C1C (stereo not given) | 80.9% |
| CCO/C=N/C1=C(C#N)C(c2ccc(OC)cc2)c2sc3c(CC)cccc3c2O1 (stereo not given) | 24.1% |
| C=CCn1c(SCC(=O)Nc2ccc(C(=O)/C=C/c3ccc(Cl)cc3)cc2)nnc1-c1c[nH]c2ccccc12 | -46% (active) |
| N#Cc1cccc(CN2CCC3=C(C2)C(=O)N(Cc2ccc(Cl)cc2)C2=NCCCN23)c1 | 22.5% |
| CCN(CC)c1cn(-c2ccc(S(N)(=O)=O)cc2)nn1 | 116% |
| CCCCCc1ccc(S(=O)(=O)Nc2cccc(-c3csc(NC(=O)CCCCCN4CCN(C)CC4)n3)c2)cc1 | -36.2% (active) |
| CCCCCc1ccc(S(=O)(=O)Nc2cc(-c3csc(NC(=O)CN4CCN(C)CC4)n3)ccc2OC)cc1 | -70.8% (active) |
| COc1ccccc1NCc1cccn1Cc1ccc(F)cc1 | 93.8% |
| CC(=O)c1cc(C(=O)c2ccc(Br)cc2)n2cc(C)cc(C)c12 | 85.7% |
| O=C1Nc2ccccc2/C1=C/c1ccc(COCC2CO2)n1-c1ccc(O)cc1 (stereo not given) | 99.2% |
| C/C(=N\O)[C@H]1C[C@]23CC[C@]4(C)[C@H](CC[C@@H]5[C@@]6(C)CC/C(=N/O)C(C)(C)[C@@H]6CC[C@]54C)[C@H]2[C@H](C)C1(C)OC3 | 97.2% |
| NC(N)=Nc1ccc(Oc2cccc(Oc3ccc(Cl)c(C(F)(F)F)c3)c2)cn1 | -91.5% (active) |
| COc1ccc([C@@H]2c3[nH]c4ccccc4c3C[C@H]3C(=O)N(C4CCN(CC5CCCCC5)CC4)CC(=O)N23)c(OC)c1 | 50% |
| COc1ccc(C2CC(c3ccc(Nc4nc(NCCO)nc(N5CCOCC5)n4)cc3)=Nc3c(N)nc(N)nc3N2)cc1 (stereo not given) | 100% |
| Cc1ccc2c(c1)Oc1nc(N)c(C#N)c(N)c1C2Sc1ccc(F)cc1 (stereo not given) | -89.9% (active) |
| O=C(CCn1c[n+](CC(=O)c2ccc(-c3ccccc3)cc2)c2ccccc21)Nc1cccc2cccnc12 | 56% |
| O=S(=O)(NCCNc1nccc(-n2cnc3ccccc32)n1)c1ccc(Cl)cc1 | 94.6% |
| O=C1CCCc2nc(Nc3ccc(S(=O)(=O)Nc4ccc([N+](=O)[O-])cc4)cc3)ncc21 | 108% |
